Assay outcomes deposited in PubChem BioAssay by National Center for Advancing Translational Sciences (NCATS).
An excerpt weighted towards active compounds, which were near 19% of everything screened.
TDP1 cell noCPT = qHTS for Inhibitors of human tyrosyl-DNA phosphodiesterase 1 (TDP1): qHTS in cells in absence of CPT; DT40 Tdp1-/- hTDP1 cells, no CPT, ATP luminescence, 48 h; Potency, µM (titrated, usually from 46.2 µM), inactives show at the top dose activity change, negative = growth inhibition, usual class: inhibitors; actives 15% (n = 420,000); AID 686978, 2013; further: potency means the concentration at half of the fitted maximal effect; nearly all actives have a fitted effect of over 55% in size
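Growth kinetics read by CellTiter-Glo luminescence after ≥48 hr at 37 °C. Cells: DT40 Tdp1-/- stably carrying human TDP1, 400 per well, compound exposure in the absence of CPT (DMSO vehicle).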
TDP1 cell CPT = qHTS for Inhibitors of human tyrosyl-DNA phosphodiesterase 1 (TDP1): qHTS in cells in presence of CPT; chicken DT40 Tdp1-/-;hTDP1 cells + 20 nM CPT, ATP luminescence, 48 h; Potency, µM (titrated, usually from 46.2 µM), for the others: top-dose activity change, negative = growth inhibition, usual class: inhibitors; actives 12% (n = 420,000); further: potency means the concentration at half of the fitted maximal effect; nearly all actives have a fitted effect of over 55% in size
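Chicken DT40 Tdp1-/- cells complemented with human TDP1, 400 cells/well, exposed to compounds plus 20 nM camptothecin for at least 48 h at 37 C; viability read as ATP content by CellTiter-Glo luminescence.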
HT1080 IDH1KD tx = qHTS for induction of synthetic lethality in tumor cells producing 2HG: qHTS for the HT-1080-IDH1KD cell line; actives 2% (n = 360,000); HT-1080 IDH1 knockdown viability, ATP luminescence, 48 h; Potency, µM (titrated, usually from 46.1 µM), inactives show top-dose activity, negative = toxicity, hits mostly cytotoxic;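 further: potency means the concentration at half of the fitted maximal effect; 0% = DMSO wells and -100% = cell-free medium wells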
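Knockdown cells (IDH1KD HT-1080) received compounds 2 h after plating at 750 cells/well and were kept 48 h at 37 °C in 5% FBS RPMI. A CellTiter-Glo luminescence read gave % activity for curve fitting.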
IL-1B inflam inh = qHTS for Inhibitors of Inflammasome Signaling: IL-1-beta AlphaLISA Primary Screen; activity change, % at 57.5 µM; THP-1 LPS/ATP IL-1B secretion, AlphaLISA, 16 h; hits give low values; actives 4.7% (n = 360,000); AID 743279, 2014; in the data active means activity change below about -50%; inconclusive means mostly about -30% to -49%
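THP-1 cells pretreated 1 hr with compounds (up to 57.5 uM final), then stimulated with LPS (250 ng/mL final) plus ATP (1.25 mM final); secreted IL-1B measured by AlphaLISA after 16 hr, decreased signal indicating inhibition.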
HT1080NT lethal = qHTS for induction of synthetic lethality in tumor cells producing 2HG: qHTS for the HT-1080-NT fibrosarcoma cell line. HT-1080-NT fibrosarcoma viability, CellTiter-Glo ATP luminescence, 48 h. actives 1.6% (n = 360,000). Potency, µM (highest dose often 46.1 µM), for inactives: top-dose activity, negative = less viability, hits mostly cytotoxic. AID 686970, 2013;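 further: NT is the 2HG producing partner of a matched IDH1 knockdown line; potency means the concentration at half of the fitted maximal effect; 0% = DMSO-treated cells and -100% = media-only wells without cells; nearly all actives have a fitted effect of over 55% in size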
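Viability of the 2HG-overproducing fibrosarcoma line after 48 hours of compound exposure at 37 degrees C was determined by luminescence with CellTiter-Glo, and concentration-effect curves were then fitted and categorized.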
The depositor's hits bear a star; ? = inconclusive; · = no result shown; [ ] = remark or other dose. Unless noted, the call rests on the fitted dose curve; in most records, active means well fitted curve in the direction sought with a large enough effect; inconclusive means small, poorly fitted or top-dose-only effect, or another doubt; inactive means no such curve, though single readings can be large; an effect the other way counts as inactive or inconclusive. Unless noted, on the % scale 0 is the no-effect control and ±100 the full control effect.

SMILES	TDP1 cell noCPT	TDP1 cell CPT	HT1080 IDH1KD tx	IL-1B inflam inh	HT1080NT lethal
COc1ccc(CN2CC[C@H]3C=CC[C@@H](C(=O)NCCc4ccccc4)[C@H]3C2=O)cc1OC	?	14.1µM*	3.6%	0.1	18.8%
CC1CCN(S(=O)(=O)c2ccc3c(c2)N(CC(=O)NC(C)C)C(=O)CS3)CC1	-11.8%	0.5%	·	·	·
CN(C)c1ccc(C(=C2c3ccccc3-c3ccccc32)c2ccc(N(C)C)cc2)cc1	1.3%	-8.2%	·	·	·
Cc1ccc(Cc2c(C3CCCCC3)nc3c4ccccc4ccn23)cc1	23.1µM*	?	5.3%	33.8	3.6%
COCC(C)NC(=O)CSc1nc(-c2ccccc2)c(-c2ccccc2)o1 (stereo unspecified)	8.2µM*	11.6µM*	-4.0%	3.7	-0.3%
CCC(CC)C(=O)N(C)c1c(C)nc2c(OCc3cccc(Cl)c3)cccn12	11.6µM*	20.6µM*	-29.3%	18.9	-18.3%
O=C(Nc1ccccc1-c1ccccc1)c1ccc(NC(=O)c2ccco2)cc1	?	-7.7%	-1.5%	42.0	-0.2%
COc1ccc(C2C(=O)N(C3CCCCC3)CC(=O)N2Cc2ccco2)cc1 (stereo unspecified)	?	-25.4%	-21.6%	0.0	-3.5%[9.24 µM]
CS(=O)(=O)c1ccc(Nc2nc(C(N)CCc3ccccc3)cs2)cc1 (stereo unspecified)	20.6µM*	23.1µM*	?	-2.1	?
Cc1cccc(N(Cc2ccccc2)C(=O)c2ccc(S(C)(=O)=O)cc2)c1	?	16.4µM*	-0.2%	0.0	-0.2%
COc1cc(C(=O)NCCC2=CCCCC2)ccc1OC1CCN(C(C)=O)CC1	?	?	-1.4%	4.0	-4.5%
COc1ccccc1-c1c(C)nn2c(N3CCN(Cc4ccccc4)CC3)cc(C)nc12	?	?	?	-19.6	?
Cc1ccc(C2=Nc3ccccc3N(CC(=O)Nc3cccc(F)c3)C(=O)C2)cc1C	18.4µM*	?	·	·	·
COc1cccc(C(=O)Oc2ccc3c(C)cc(=O)oc3c2C(C)=O)c1	-27.0%	-2.0%	-1.7%	18.7	-1.1%
CCN(c1ccccc1C)S(=O)(=O)c1cc2c3c(c1)CCC(=O)N3CCC2	2.0%	?	3.0%	0.0	-0.9%
CCN1CCCc2cc(CN(CCN3CCOCC3)C(=S)Nc3ccccc3OC)ccc21	16.4µM*	?	-0.1%	-3.3	-4.2%
COc1ccc(-c2noc(CCC(=O)N3CCN(c4cccc(F)c4)CC3)n2)cc1	?	?	3.5%	0.0	-1.0%
CCOC(=O)c1cc(-c2ccccc2)n(CC(=O)Nc2ccc(OC)cc2)c1C	?	-29.1%	-7.6%	-9.3	-8.8%
CCn1cc(C(=O)O)c(=O)c2cc(F)c(N3CCN(C(=S)NC(=O)c4ccccc4Cl)CC3)cc21	?	?	1.2%	7.7	1.5%
COc1cccc(C2c3c(oc4ccccc4c3=O)C(=O)N2CCCN2CCOCC2)c1OC (stereo unspecified)	6.6%	0.2%	17.0%	11.2	-0.4%
O=C(C[C@@H]1C/C=C\C[C@H](NC(=O)OCC2c3ccccc3-c3ccccc32)C(=O)O[C@H](c2ccccc2)CNC1=O)NCCO	2.06µM*	2.59µM*	-3.0%	26.6	-0.2%
CCc1nc2c(OCc3ccc(OC)cc3)cccn2c1N(C)C(=O)c1ccc(OC)cc1	?	?	-13.5%	-15.9	-3.2%
COc1cc2c(=O)n(Cc3ccccc3)c(=O)n(CC(=O)NCCc3ccccc3)c2cc1OC	14.6µM*	7.31µM*	-23.5%	27.9	-29.1%
O=C(OCC1CCCO1)c1ccc2c(c1)N(Cc1ccccc1Cl)C(=O)c1ccccc1S2(=O)=O (stereo unspecified)	-24.4%	-17.8%	·	·	·
CC(C)N(Cc1nccn1C)C(=O)c1ccc2oc(CCCc3ccccc3)nc2c1	23.1µM*	18.4µM*	-7.3%	0.0	-7.4%
SMILES	TDP1 cell noCPT	TDP1 cell CPT	HT1080 IDH1KD tx	IL-1B inflam inh	HT1080NT lethal
CCCCN1C(=O)c2[nH]nc(-c3ccccc3O)c2C1c1ccc(OCc2ccccc2)c(OC)c1 (stereo unspecified)	20.6µM*	?	·	·	·
COc1ccc(OC)c(CCNC(=O)c2cc3c(-c4ccccc4F)nn(C)c3s2)c1	8.2µM*	11.6µM*	·	·	·
Cn1cnnc1SCC(=O)Nc1nc(-c2ccccc2)cs1	?	-8.6%	4.0%	19.4	-1.5%
CCc1ccc(-c2cc(C(=O)NN3CCOCC3)c3ccccc3n2)cc1	1.3µM*	8.2µM*	-2.1%	-19.4	-0.8%
CCOCCCNS(=O)(=O)c1ccc(-n2cnnn2)c(OC)c1	-18.1%	-26.4%	-0.1%	-13.7	-2.1%
COc1cc(C(C)=O)ccc1OCC(=O)NCC1(N2CCCCC2)CCCCC1	0.5%	-16.4%	0.4%	-4.3	11.6%
COc1cc(C(=O)NCc2nnc(SCC(=O)Nc3ccc4c(c3)OCO4)o2)cc(OC)c1OC	3.8%	5.8%	13.5%	30.3	26.8%
Nc1c(Cl)ncnc1N/N=C/c1ccccn1	0.0206µM*	0.0184µM*	?	-82.9*	?
COc1ccc(C(OCC(O)CN(C)C2CCCCC2)c2ccc(OC)cc2)cc1 (stereo unspecified)	?	16.4µM*	?	-70.8*	?
Cc1ccc(C)c(N2CCN(C(=O)C3CCN(c4nc(C)cc(C)n4)CC3)CC2)c1	11.6µM*	14.6µM*	?	-8.2	?
O=C(O)c1ccc(N/N=C/c2ccc3c(c2)OCO3)cc1	?	?	23.1µM*	3.1	18.4µM*
Cc1ccc(C)c(NCCCCC(=O)O)c1	-7.6%	4.9%	8.8%	17.9	16.2%
COc1cccc(NC(=O)N(C)C[C@@H]2OCc3cnnn3CCCC(=O)N([C@@H](C)CO)C[C@H]2C)c1	-15.1%	?	-3.3%	25.0	5.8%
COC(=O)C1CCN(Cc2ccc3c(c2)CN(C(=O)C2CCCN(c4ccccn4)C2)CCO3)CC1 (stereo unspecified)	-27.9%	-13.6%	·	·	·
CC(SC1=Nc2ccccc2C2CC=NN12)C(=O)NC1(C#N)CCCCC1 (stereo unspecified)	23.1µM*	11.6µM*	-3.7%	-3.0	-7.0%
COc1ccc2cc3cc(C(=O)NC4CC4)sc3nc2c1	18.4µM*	23.1µM*	-21.3%	0.0	-19.9%
Nc1ncnc2c1c(I)cn2C1OC(CO)C(O)C1O (stereo unspecified)	0.276µM*	0.49µM*	·	·	·
O=C(NC1CC(=O)N(c2ccccc2)C1)c1cccs1 (stereo unspecified)	?	-14.1%	·	·	·
